According to PubChem BioAssay (NCI):
About 83,000 compounds went through this panel and 20% of them were active in at least one assay; those are over-represented in the sample as a whole.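 Values shown are percent growth following 48 h exposure of cells in 96-well plates to a single concentration of compound; below 10 was considered active.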 Active and inactive are the calls of the source.

What was measured:
Test in all cases: NCI-60 one-dose screen, 48 h (100 = growth as untreated, 0 = no growth, -100 = all killed)
SK-MEL-2 melanoma = conditions: 10 µM unless noted
EKVX NSCLC = conditions: 10 µM unless noted
SN12C renal = conditions: 10 µM unless noted
UO-31 renal = conditions: 10 µM unless noted
TK-10 renal = conditions: 10 µM unless noted
ACHN renal = conditions: 10 µM unless noted
CAKI-1 renal = conditions: 10 µM unless noted
HL-60(TB) leukemia = conditions: 10 µM unless noted
CCRF-CEM leukemia = conditions: 10 µM unless noted
MOLT-4 leukemia = conditions: 10 µM unless noted
SR leukemia = conditions: 10 µM unless noted
RPMI-8226 leukemia = conditions: 10 µM unless noted
OVCAR-5 ovarian = conditions: 10 µM unless noted
OVCAR-4 ovarian = conditions: 10 µM unless noted
SK-OV-3 ovarian = conditions: 10 µM unless noted
IGROV1 ovarian = conditions: 10 µM unless noted
OVCAR-3 ovarian = conditions: 10 µM unless noted
HS 578T breast = conditions: 10 µM unless noted
A498 renal = conditions: 10 µM
OVCAR-8 ovarian = conditions: 10 µM unless noted

Measured: growth

CCn1cnc2c(Nc3cccc(Cl)c3)nc(N[C@@H]3CCCC[C@@H]3N)nc21
active: SK-MEL-2 melanoma -1.69% | SN12C renal 6.96% | UO-31 renal -13.3% | ACHN renal 0.47% | HL-60(TB) leukemia -51.6% | CCRF-CEM leukemia 2.54% | MOLT-4 leukemia -10.9% | SR leukemia -32.7% | RPMI-8226 leukemia -33.2% | OVCAR-5 ovarian 3.37% | OVCAR-4 ovarian -7.56% | IGROV1 ovarian 5.27% | OVCAR-3 ovarian 0.926%
inactive: EKVX NSCLC 11.8% | TK-10 renal 13.5% | CAKI-1 renal 25.1% | SK-OV-3 ovarian 40.1% | HS 578T breast 26.9%

CCOC(=O)[C@@H](C)C[C@H](Cc1ccccc1)NC(=O)c1csc([C@@H](C[C@H](C(C)C)N(C)C(=O)CNC(=O)[C@H]2CCCCN2C)OC(C)=O)n1
active: A498 renal -3.32% | HL-60(TB) leukemia -32.3% | CCRF-CEM leukemia 5.17% | SR leukemia 7.72% | OVCAR-8 ovarian 9.59% | OVCAR-3 ovarian -17.4% | HS 578T breast 3.01%
inactive: SK-MEL-2 melanoma 28.1% | EKVX NSCLC 34.8% | SN12C renal 36% | UO-31 renal 39.7% | TK-10 renal 65.7% | ACHN renal 43.7% | MOLT-4 leukemia 19.7% | RPMI-8226 leukemia 15.4% | OVCAR-5 ovarian 32.1% | OVCAR-4 ovarian 46.4% | SK-OV-3 ovarian 21.9% | IGROV1 ovarian 33.4%

Cn1cc(-c2csc(-c3cn(CCN4CCOCC4)c4ccccc34)n2)c2cccnc21
inactive: SK-MEL-2 melanoma 68.8% | EKVX NSCLC 55.1% | SN12C renal 77.4% | UO-31 renal 34.9% | TK-10 renal 87.9% | ACHN renal 63% | A498 renal 85.1% | HL-60(TB) leukemia 36.1% | CCRF-CEM leukemia 36.9% | MOLT-4 leukemia 29.9% | SR leukemia 63.6% | RPMI-8226 leukemia 29.6% | OVCAR-8 ovarian 29.5% | OVCAR-5 ovarian 95.6% | OVCAR-4 ovarian 64.2% | SK-OV-3 ovarian 105% | IGROV1 ovarian 61.8% | OVCAR-3 ovarian 70% | HS 578T breast 78%

CN(C)C1C(=O)C(C(N)=O)=C(O)C2(O)C(=O)C3=C(O)c4c(O)cccc4C(C)(O)C3CC12.[Cl][Sb]([Cl])[Cl] (configuration not stated)
active: SK-MEL-2 melanoma -7.83%
inactive: EKVX NSCLC 41% | SN12C renal 41.8% | UO-31 renal 54.7% | TK-10 renal 42.4% | ACHN renal 59% | CAKI-1 renal 12.3% | CCRF-CEM leukemia 17% | MOLT-4 leukemia 36.9% | SR leukemia 19.2% | RPMI-8226 leukemia 15.4% | OVCAR-8 ovarian 21.3% | OVCAR-5 ovarian 143% | OVCAR-4 ovarian 44.2% | SK-OV-3 ovarian 76.9% | IGROV1 ovarian 45.1% | OVCAR-3 ovarian 38% | HS 578T breast 31.7%

CCCCCCCCOC(=O)CCN1CC1
inactive: SK-MEL-2 melanoma 119% | EKVX NSCLC 99% | SN12C renal 106% | UO-31 renal 92.8% | TK-10 renal 127% | ACHN renal 103% | A498 renal 84.2% | HL-60(TB) leukemia 149% | CCRF-CEM leukemia 110% | MOLT-4 leukemia 103% | SR leukemia 101% | RPMI-8226 leukemia 103% | OVCAR-8 ovarian 102% | OVCAR-5 ovarian 104% | OVCAR-4 ovarian 115% | SK-OV-3 ovarian 109% | IGROV1 ovarian 115% | OVCAR-3 ovarian 108% | HS 578T breast 99.6%

Cc1cc(-c2nc3cc(F)ccc3[se]2)cc(F)c1N
inactive: SK-MEL-2 melanoma 101% | EKVX NSCLC 66.4% | SN12C renal 95.5% | UO-31 renal 55.8% | TK-10 renal 57.6% | ACHN renal 79% | A498 renal 74.8% | HL-60(TB) leukemia 87.2% | CCRF-CEM leukemia 85.2% | MOLT-4 leukemia 83.6% | SR leukemia 23.9% | RPMI-8226 leukemia 66.8% | OVCAR-8 ovarian 104% | OVCAR-5 ovarian 51.2% | OVCAR-4 ovarian 63.3% | SK-OV-3 ovarian 73.6% | IGROV1 ovarian 37.3% | OVCAR-3 ovarian 87.2% | HS 578T breast 102%

Nc1ccc(Cl)cc1
inactive: SK-MEL-2 melanoma 95.7% | EKVX NSCLC 95.7% | SN12C renal 95.3% | UO-31 renal 94.9% | TK-10 renal 92.3% | ACHN renal 108% | A498 renal 103% | HL-60(TB) leukemia 95% | CCRF-CEM leukemia 98.2% | MOLT-4 leukemia 94.3% | SR leukemia 102% | RPMI-8226 leukemia 98.9% | OVCAR-8 ovarian 97.4% | OVCAR-5 ovarian 100% | OVCAR-4 ovarian 106% | SK-OV-3 ovarian 92% | IGROV1 ovarian 105% | OVCAR-3 ovarian 112% | HS 578T breast 98.9%

COc1ccc([As]=[As]c2ccc(OC)c(NCS(=O)(=O)O)c2)cc1NCS(=O)(=O)O (configuration not stated)
inactive: SK-MEL-2 melanoma 23.9% | SN12C renal 12.4% | UO-31 renal 25.7% | ACHN renal 46.6% | A498 renal 20.9% | OVCAR-8 ovarian 44% | OVCAR-5 ovarian 63.8% | OVCAR-4 ovarian 14.9% | SK-OV-3 ovarian 91.6%
active: EKVX NSCLC 0.829% | TK-10 renal -16.2% | HL-60(TB) leukemia -7.43% | CCRF-CEM leukemia -13.9% | MOLT-4 leukemia -0.189% | SR leukemia -1.51% | RPMI-8226 leukemia -13% | IGROV1 ovarian 5.53% | OVCAR-3 ovarian 9.01% | HS 578T breast 6.44%

CC(=O)O[C@H](C[C@H](C(C)C)N(C)C(=O)[C@@H](NC(=O)[C@H]1CCCCN1C)C(C)(C)C)c1nc(C(=O)N[C@@H](Cc2ccccc2)C[C@H](C)C(=O)O)cs1
inactive: SK-MEL-2 melanoma 21.8% | EKVX NSCLC 39.7% | SN12C renal 17.9% | UO-31 renal 43% | TK-10 renal 52.6% | ACHN renal 29% | RPMI-8226 leukemia 16.8% | OVCAR-5 ovarian 32% | OVCAR-4 ovarian 41.6% | SK-OV-3 ovarian 28.6% | IGROV1 ovarian 18.9% | HS 578T breast 16.7%
active: A498 renal -6.47% | HL-60(TB) leukemia -26% | CCRF-CEM leukemia 1.05% | MOLT-4 leukemia 6.26% | SR leukemia 2.59% | OVCAR-8 ovarian 8.74% | OVCAR-3 ovarian -14.6%

c1ccc(Nc2nc(-c3ccccc3)c[se]2)cc1
inactive: SK-MEL-2 melanoma 105% | EKVX NSCLC 70.3% | SN12C renal 86.2% | UO-31 renal 46.2% | TK-10 renal 83.5% | ACHN renal 84% | A498 renal 55.9% | HL-60(TB) leukemia 102% | CCRF-CEM leukemia 101% | MOLT-4 leukemia 76.2% | SR leukemia 79.6% | RPMI-8226 leukemia 86.6% | OVCAR-8 ovarian 96.3% | OVCAR-5 ovarian 96.7% | OVCAR-4 ovarian 75.6% | SK-OV-3 ovarian 86.4% | IGROV1 ovarian 68.8% | OVCAR-3 ovarian 93.5% | HS 578T breast 89.6%

COC(=O)[C@@H](C)C[C@H](Cc1ccccc1)NC(=O)c1nc([C@@H](C[C@H](C(C)C)N(C)C(=O)[C@@H](NC(=O)[C@H]2CCCN2C)C(C)C)OC(C)=O)sc1C
inactive: SK-MEL-2 melanoma 36.6% | EKVX NSCLC 45.4% | SN12C renal 31% | UO-31 renal 43.9% | TK-10 renal 13.6% | ACHN renal 19.6% | CCRF-CEM leukemia 10.3% | MOLT-4 leukemia 15.3% | RPMI-8226 leukemia 20.6% | OVCAR-8 ovarian 14.5% | OVCAR-5 ovarian 30.7% | OVCAR-4 ovarian 49.9% | IGROV1 ovarian 27.4% | HS 578T breast 18.8%
active: A498 renal -2.29% | HL-60(TB) leukemia -33.5% | SR leukemia 5.28% | SK-OV-3 ovarian 1.93% | OVCAR-3 ovarian -9.82%

CC1=C(CCCOC(=O)[C@H](N)CC(C)C)C2=C(C)C3(CC3)[C@@](C)(O)C(=O)C2=C1
inactive: EKVX NSCLC 35.2% | SN12C renal 29.3% | HL-60(TB) leukemia 52.3% | CCRF-CEM leukemia 80% | MOLT-4 leukemia 80% | SR leukemia 95.1% | RPMI-8226 leukemia 90% | OVCAR-5 ovarian 22.8% | HS 578T breast 79%
active: SK-MEL-2 melanoma -15.6% | UO-31 renal -42.1% | TK-10 renal -19% | ACHN renal -43% | A498 renal -74.2% | OVCAR-8 ovarian 3.99% | OVCAR-4 ovarian 4.85% | SK-OV-3 ovarian -18.1% | IGROV1 ovarian 2.81% | OVCAR-3 ovarian -14%

COC(=O)[C@@H](C)C[C@H](Cc1ccc(F)cc1)NC(=O)c1csc([C@@H](C[C@H](C(C)C)N(C)C(=O)[C@@H](NC(=O)[C@H]2CCCCN2C)C(C)C)OC(C)=O)n1
active: A498 renal -3.94% | HL-60(TB) leukemia -37.5% | OVCAR-3 ovarian -27.4%
inactive: SK-MEL-2 melanoma 37.7% | EKVX NSCLC 48.7% | SN12C renal 26.6% | UO-31 renal 47% | TK-10 renal 50.2% | ACHN renal 22.1% | CCRF-CEM leukemia 12.3% | MOLT-4 leukemia 18.3% | SR leukemia 14.9% | RPMI-8226 leukemia 17.4% | OVCAR-8 ovarian 30% | OVCAR-5 ovarian 53.7% | OVCAR-4 ovarian 49.2% | SK-OV-3 ovarian 21.4% | IGROV1 ovarian 25.3% | HS 578T breast 34%

CC(=O)O[C@H](C[C@H](C(C)C)N(C)C(=O)[C@@H](NC(=O)[C@H]1CCCCN1C)C(C)C)c1cccc(C(=O)N[C@@H](Cc2ccccc2)C[C@H](C)C(=O)O)n1
inactive: SK-MEL-2 melanoma 30.4% | EKVX NSCLC 37.3% | SN12C renal 22% | UO-31 renal 39.4% | TK-10 renal 69% | ACHN renal 35.3% | RPMI-8226 leukemia 19.7% | OVCAR-5 ovarian 32.5% | OVCAR-4 ovarian 41.9% | SK-OV-3 ovarian 23.3% | IGROV1 ovarian 24%
active: A498 renal -13.2% | HL-60(TB) leukemia -38.1% | CCRF-CEM leukemia 5.5% | MOLT-4 leukemia 9.11% | SR leukemia 6.32% | OVCAR-8 ovarian 1.57% | OVCAR-3 ovarian -50.3% | HS 578T breast 9.57%

COC1OC(CO)C(O)C(O)[CH]1[Hg][O]C(C)=O (configuration not stated)
inactive: SK-MEL-2 melanoma 107% | EKVX NSCLC 111% | SN12C renal 88.5% | UO-31 renal 101% | TK-10 renal 111% | ACHN renal 98.5% | A498 renal 106% | HL-60(TB) leukemia 94.6% | CCRF-CEM leukemia 96.1% | MOLT-4 leukemia 91.1% | SR leukemia 64.3% | RPMI-8226 leukemia 104% | OVCAR-8 ovarian 103% | OVCAR-5 ovarian 102% | OVCAR-4 ovarian 95.6% | SK-OV-3 ovarian 117% | IGROV1 ovarian 86.9% | OVCAR-3 ovarian 75.9% | HS 578T breast 89.8%

CC(=O)O[C@H](C[C@H](C(C)C)N(C)C(=O)[C@@H](NC(=O)[C@H]1CCCN1C)C(C)C)c1nc(C(=O)N[C@@H](Cc2ccccc2)C[C@H](C)C(=O)O)c(C)s1
inactive: SK-MEL-2 melanoma 36.5% | EKVX NSCLC 53.7% | SN12C renal 29.2% | UO-31 renal 49.3% | TK-10 renal 42.4% | ACHN renal 26.7% | MOLT-4 leukemia 18.9% | RPMI-8226 leukemia 19.8% | OVCAR-8 ovarian 17.9% | OVCAR-5 ovarian 36.1% | OVCAR-4 ovarian 48.2% | IGROV1 ovarian 30.2% | HS 578T breast 23.8%
active: A498 renal -2.65% | HL-60(TB) leukemia -19.2% | CCRF-CEM leukemia 8.48% | SR leukemia 8.27% | SK-OV-3 ovarian 6.85% | OVCAR-3 ovarian -22.9%
